mHTT CaM bind: mutant huntingtin-calmodulin interaction inhibitors – biochemical, AlphaScreen, primary screen | inhibition, % at 15 µM | AID 1671202, 2021 | P42858 | 190,000 compounds, 3.6% hits | AlphaScreen His-mHTT/GST-CaM binding, luminescence;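 also: 0% = both proteins with DMSO and 100% = one protein alone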
Pf apPOL inh: Pf-apPOL inhibitors, biochemical, fluorescence. Plasmodium falciparum apicoplast DNA polymerase (apPOL). Recombinant Pf-apPOL, molecular beacon fluorescence, 1.5 h. inhibition, % at 10 µM. 210,000 compounds, 0.25% hits. AID 1794808, 2022
Active calls of the source: *; / = no result given. Sampled rows, rich in hits. Any-hit rate of the full collection: about 3.6%. Rule as the data show it: active = inhibition above about 50%; inactive = the rest.

SMILES | mHTT CaM bind | Pf apPOL inh
CCCCN(CCCC)S(=O)(=O)c1ccc(C(=O)Nc2nnc(C)o2)cc1 | 58* | -7
CC(Oc1cccc2cccnc12)C(=O)NN (configuration not stated) | -9 | 5
O=C1Nc2ccc(F)cc2C1=NN1CCOCC1 | / | -9
C=CCOc1ccc(/C=C2/SC(=Nc3ccccc3)NC2=O)cc1OC | 30 | -7
O=C(Oc1ccc2c(c1)OC(=Cc1ccco1)C2=O)c1ccccc1 | 9 | -1
O=C1CSC(c2ccc3c(c2)OCO3)N1c1ccc(Oc2ccccc2)cc1 (configuration not stated) | 100* | -1
Cc1[nH]n(-c2ccc([N+](=O)[O-])cc2)c(=O)c1C=NCCCN1CCOCC1 | 0 | -3
COc1ccccc1/C=C1/SC(=Nc2ccccc2Cl)NC1=O | 20 | -2
Cc1cccc(-c2nc(C3CCN(C(=O)COc4ccc(Cl)cc4)CC3)no2)c1 | 80* | -1
COCCN1COc2ccc3c(=O)c(Oc4cccc(OC)c4)c(C(F)(F)F)oc3c2C1 | 4 | 3
CC1=NN(c2ccc(C)c(C)c2)C(=O)/C1=C/c1ccc([N+](=O)[O-])cc1 | 53* | 3
O=C(Cn1cnc([N+](=O)[O-])c1)Nc1cc(Oc2cccnc2)cc([N+](=O)[O-])c1 | 7 | 2
O=C(c1cccs1)N1CCN(c2[nH]ncc2-c2ccncc2)CC1 | 0 | -7
O=[N+]([O-])C=C(c1ccccc1)c1ccccc1 | 22 | -4
O=C(NC(Nc1ccccc1F)C(=O)c1ccccc1)c1ccc(Cl)cc1 (configuration not stated) | 16 | -7
O=C1c2cccnc2C(=O)N1c1cccc(-c2nc3cc(Cl)ccc3o2)c1 | 4 | -10
CCc1ccccc1NC(=O)c1ccc2[nH]c3c(c2c1)CN(C(C)=O)CC3 | 22 | -1
OC[C@@H]1[C@@H](c2ccc(F)cc2)C(c2ccccc2)=NN1c1ccccc1 | 89* | -4
CCOc1ccc(S(=O)(=O)N=C2C=C(Nc3ccccc3)C(=O)c3ccccc32)cc1 | 90* | 3
COc1ccc(Cl)cc1NC(=O)c1c(NCc2cccnc2)sc2c1CCCC2 | 79* | -18
CSc1ccc(N2CC(c3nnc(NC(=O)c4ccco4)o3)CC2=O)cc1 (configuration not stated) | 65* | -2
CC(C)CCNC(=O)CCC(=O)N1CCCn2nc(-c3cccn3C)cc21 | 19 | -3
NS(=O)(=O)c1ccc2c(c1)C1C=CCC1C(C1CC=CCC1)N2 (configuration not stated) | 95* | -3
COc1ccc(NC(=O)N2CCn3cccc3C2Cc2ccccc2)cc1OC (configuration not stated) | 59* | 2
COc1cccc(CNC(=O)C2(C)CCCN(C(=O)NC(C)C)C2)c1 (configuration not stated) | -5 | 8
SMILES | mHTT CaM bind | Pf apPOL inh
COc1cccc(CNC(=O)c2c[nH]n3c(=O)c(Cc4ccc(C)cc4)c(C)nc23)c1 | 61* | -17
CCc1cc(=O)oc2cc3occ(-c4ccc(Br)cc4)c3cc12 | -2 | -2
Cc1cccc(CNC(=O)c2nn(C)c3c2CN(C(=O)CC2CCCC2)CC3)c1 | 55* | -10
O=C(O)C1CC(=O)N(Cc2ccccc2)C(=Nc2ccc(F)cc2)S1 (configuration not stated) | -2 | -2
COc1ccc(SCC(=O)N(CCn2cccn2)c2nc3c(F)cccc3s2)cc1 | -20 | -4
COc1ccc(/C=C2\SC(=Nc3cc(C)cc(C)c3)NC2=O)cc1 | 19 | -1
COc1cccc(N=Cc2cc([N+](=O)[O-])cc(OC)c2O)c1 | 76* | 8
Cc1[nH]c(=O)[nH]c(=O)c1CC(=O)NCc1ccccn1 | -15 | -6
O=[N+]([O-])c1ccc(C=NCC23CC4CC(CC(C4)C2)C3)cc1 | 0 | 1
Cc1ccc(C2=NN(C(=O)CN3CCOCC3)C(c3ccccc3C)C2)cc1C (configuration not stated) | 51* | -1
O=C1OC(c2ccccc2Br)=N/C1=C/c1cccc([N+](=O)[O-])c1 | 1 | -4
CCOc1cc(/C=C2/SC(NC(C)=O)=NC2=O)ccc1OCc1ccccc1 | 13 | 2
O=C1C2C3C=CC(C3)C2C(=O)N1C(CO)C(O)c1ccc([N+](=O)[O-])cc1 (configuration not stated) | -2 | -5
Cc1ccc([C@H]2C[C@H](O)[C@@H](n3cc(COC(=O)c4ccccc4)nn3)CN2Cc2cccs2)cc1 | 100* | 0
COc1ccc(NC(=O)CCC2CCCCC2)cc1OC | 9 | -2
O=c1c2ccccc2nc2nc(-c3ccccc3)cc(-c3ccccc3)n12 | 0 | -8
COc1cccc(C(=O)N2CCN=C2SC)c1OC | 5 | -3

High-throughput results as filed in PubChem BioAssay.
